Rows were chosen to be rich in hits. Some 4.2% of all compounds tested hit in one or more screens of this group.
TCR act = T cell receptor activation | Potency, µM (highest dose often 9.22 µM), actives largely listed as activators | primary human leukocytes, anti-CD3, IL-2 HTRF, 48 h | 330,000 tested, under 10 active
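HTRF read-out of IL-2 secretion: europium cryptate donor excited at 320nm, d2 acceptor emission at 665nm. Cells were primary human leukocytes incubated 48 hr with compounds and a-CD3 beads, supplying TCR signal only.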
ClpP mod = qHTS Assay for Activators of ClpP; ATP-dependent Clp protease proteolytic subunit (Bacillus subtilis (strain 168)), P80244; purified B. subtilis ClpP, FRET peptide cleavage, 20 min; Potency, µM (top dose mostly 57.5 µM); actives 1.9% (n = 340,000); active = well fitted falling curve with a large enough effect; inconclusive = small, poorly fitted or top-dose-only effect; inactive = no such curve, though single readings can be large or run the other way; also: the source files actives as falling curves though it sought activators and does not explain the sign; nearly all actives have a fitted effect of over 65% in size
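Buffer: 100 mM Tris/HCl pH8, 100 mM KCl, 0.05% low protease BSA, 2.5% glycerol, 0.01% Tween-20. ClpP 10 microg/mL final; 20 min RT; delta FRET normalized to ADEP and DMSO controls.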
uPA generation = inhibitors of cell surface uPA generation. actives 0.31% (n = 330,000). Potency, µM (top dose mostly 38.3 µM), usual class: inhibitors. AID 540303. cell surface uPA generation assay, qHTS; active = well fitted inhibition curve with a large enough effect; inconclusive = small, poorly fitted or top-dose-only effect; inactive = no such curve, though single readings can be large or run the other way; tested in mouse RAW 264.7 cells; also: nearly all actives have a fitted effect of over 55% in size
Sfp PPTase inh = inhibitors of Bacillus subtilis Sfp phosphopantetheinyl transferase | Q9F4F7 | Biochemical Sfp PPTase activity, qHTS | Potency, µM, usual class: inhibitors | actives 3.5% (n = 310,000);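 also: the enzyme is Sfp with the accession as filed and its product quenches rhodamine fluorescence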
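Fluorescence-quenching assay: 15 nM Sfp-PPTase preincubated 15 min at room temperature with compound, then 5 uM rhodamine-CoA and 12.5 uM BHQ-2-labelled YbbR peptide added. Fluorescence (ex 525/em 598 nm) read at start and after 30 min; difference gives rate.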
Large screens that a line does not name were inactive; ! = a repeat was not active. Unless noted, calls follow the shape of the dose curve; as a rule, active = well fitted curve in the direction sought with a large enough effect; inconclusive = small, poorly fitted or top-dose-only effect, or another doubt; inactive = no such curve, though single readings can be large; an effect the other way counts as inactive or inconclusive.

NC(=O)[C@@H]1CCCN1	none (no result: TCR act, ClpP mod, uPA generation)
O=C(COc1ccc([N+](=O)[O-])cc1)Nc1cccc2cccnc12	none (no result: TCR act, uPA generation, Sfp PPTase inh)
CCOC(=O)c1nnn(-c2ccccc2)c1C	none
Cc1cc(C(C)C)n2c(nc3ccccc32)c1C#N	none (no result: TCR act, ClpP mod, uPA generation)
CCOC(=O)C1=C(Cc2ccc(F)cc2)C(=O)c2ccccc2C1=O	Sfp PPTase inh 8.91µM (no result: uPA generation)
O=[N+]([O-])c1ccc(C2NS(=O)(=O)N=C3CCCCCN32)cc1 (centres undefined)	Sfp PPTase inh 50µM
CCCCC(CC)CN=C(N)NC(N)=NCCCCCCN=C(N)NC(N)=NCC(CC)CCCC (centres undefined)	uPA generation inconclusive, Sfp PPTase inh 14µM
Cc1cc2cc(C(c3nnnn3Cc3ccccc3)N3CCc4ccccc43)c(=O)[nH]c2cc1C (centres undefined)	Sfp PPTase inh 35µM (no result: uPA generation)
COc1ccc(/C=C/C2=NC(=C\N(C)C)/C(=O)O2)cc1	ClpP mod inconclusive, Sfp PPTase inh 79.4µM
Cc1c(NC(=O)CN2CCN(c3ccc([N+](=O)[O-])cc3)CC2)c(=O)n(-c2ccccc2)n1C	none (no result: ClpP mod)
NC1=NC[C@@H](Cc2ccc(O)cc2)N1CCc1cccc2ccccc12	Sfp PPTase inh 89.1µM
C=CCOc1c(Br)cc(/C=N/n2c(CC)n[nH]c2=S)cc1Br	Sfp PPTase inh 79µM
O=C(Nc1cccc(Cl)c1)Nc1cccc(Cl)c1	none
O=c1cc(CN2CCN(c3ccccc3F)CC2)c2c(ccc3ccccc32)o1	ClpP mod 28µM (no result: TCR act, uPA generation, Sfp PPTase inh)
Cn1cc(S(=O)(=O)N2CCOCC2)cc1C(=O)Nc1ccc(Cl)c(C(F)(F)F)c1	none (no result: TCR act, uPA generation, Sfp PPTase inh)
COc1cc(/C=N/N2CCN(C3c4ccccc4-c4ccccc43)CC2)cc(OC)c1O	Sfp PPTase inh 40µM
CCOC(=O)CC(NS(=O)(=O)c1ccc(OC)c(C)c1)c1cccc([N+](=O)[O-])c1 (centres undefined)	none
Cc1cc(C)cc(Oc2c(C(F)(F)F)oc3cc(OCC(=O)NC4CCCCC4)ccc3c2=O)c1	none (no result: TCR act, uPA generation, Sfp PPTase inh)
COc1ccc(NS(=O)(=O)c2ccc3oc4ccccc4c3c2)cn1	Sfp PPTase inh 56.2µM
NC(N)=NS(=O)(=O)c1ccc(NC(=S)NC(=O)c2ccccc2)cc1	Sfp PPTase inh 50µM
C(=C\c1nc2ccccc2[nH]1)/c1ccccc1	ClpP mod inconclusive, uPA generation inconclusive
CN(CCc1ccccc1)C(=O)c1cccc(NC(=O)Cc2cccc(NC(=O)C3CCN(C(=O)c4ccccc4)CC3)c2)c1	none (no result: Sfp PPTase inh)
COCc1cc(CN2CCCC(C(=O)Nc3ccc(-c4ccco4)cc3)C2)ccc1OC (centres undefined)	Sfp PPTase inh 50µM
C/C=C/COC(=O)c1[nH]c2c(c1C)C(=O)CC(c1ccco1)C2 (centres undefined)	uPA generation inconclusive, Sfp PPTase inh 50.1µM
Cc1ccc2[nH]c(=O)c(C(c3nnnn3Cc3ccccc3)N3CCc4ccccc43)cc2c1 (centres undefined)	Sfp PPTase inh 20µM
CCC(=O)OCCNc1cc(Sc2nc3ccccc3s2)c2nonc2c1[N+](=O)[O-]	Sfp PPTase inh 3.98µM (no result: TCR act, uPA generation)
Cc1nc(N=Nc2cc([N+](=O)[O-])ccc2Cl)c(COP(=O)(O)O)c(C=O)c1O	none (no result: TCR act, ClpP mod, uPA generation)
O=C(CN1C(=O)COc2ccc(S(=O)(=O)N3CCCCCC3)cc21)Nc1cccc(Cl)c1	none (no result: TCR act, uPA generation, Sfp PPTase inh)
CC(C)C1Oc2ccccc2N(CC(=O)N(Cc2ccccn2)CC2CCCO2)C1=O (centres undefined)	none (no result: uPA generation)
CCC(=O)NCCc1cc2cc(C)c(C)cc2[nH]c1=O	ClpP mod 16µM
CC(=O)Nc1cccc(-c2nnc(SCC(=O)c3cc([N+](=O)[O-])ccc3Cl)o2)c1	none (no result: TCR act, uPA generation, Sfp PPTase inh)
C[N+](C)(C)CCC(=O)c1cccc2ccccc12	Sfp PPTase inh 18µM (no result: TCR act, ClpP mod, uPA generation)
O=C(CSc1nc(-c2ccccc2)c(-c2ccccc2)[nH]1)N1CCN(S(=O)(=O)c2ccccc2)CC1	ClpP mod 28µM
COc1ccc2[nH]c3c(NCc4ccco4)ncnc3c2c1	ClpP mod 16µM! (no result: TCR act, uPA generation)
CN(C)CC(CCCCC(CN(C)C)C(=O)c1ccccc1)C(=O)c1ccccc1 (centres undefined)	uPA generation 10µM
C=C1C=C(C(F)F)n2ncc(C(=O)NC(C)CC)c2N1 (centres undefined)	none (no result: TCR act, uPA generation, Sfp PPTase inh)
N#CC1=C(N)C(C#N)(C#N)C(c2cccnc2)C2CCCC=C12 (centres undefined)	Sfp PPTase inh 18µM (no result: TCR act, ClpP mod, uPA generation)

Screening results: PubChem BioAssay, National Center for Advancing Translational Sciences (NCATS)
